# Sampled rows, rich in hits. Any-hit rate of the full collection: about 3.6%.
# mTORC1 inh = reduces mTORC1 signaling in Tsc2 and p53 null MEF cells | actives 0.78% (n = 44,000) | AID 493208 | Tsc2-/- p53-/- MEF, phospho-rpS6 immunofluorescence/PI, 24 h | Potency, µM (titrated, usually from 38.3 µM), for inactives: at the top dose activity change, negative = inhibition, usual class: inhibitors;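 note: potency is the fitted concentration of half-maximal effect; plate controls were DMSO for no effect and rapamycin for full effect; nearly all actives have a fitted effect of over 50% in size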
#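 Readout is phospho-S6 Alexa 488 signal normalized to PI per well, reported as % active cells with thresholds set from rapamycin (7.5 nM) and DMSO controls. Cells: Tsc2-/-, p53-/- MEFs, 24 hrs compound at 37 C; PI cell number serves as viability.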
# NTMT1 inh = inhibitors of human N-terminal methyltransferase NTMT1; NTMT1 MTase-Glo SAH luminescence, purified enzyme; Potency, µM (top dose mostly 114 µM), for inactives: at the highest dose activity change, negative = inhibition, hits mostly inhibitors; actives 2.5% (n = 59,000); AID 1645870;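 note: potency is the fitted concentration of half-maximal effect; plate controls were DMSO vehicle for no effect and no enzyme for full effect; nearly all actives have a fitted effect of over 65% in size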
# PMP22 txn = modulators of PMP22 gene transcription in S16 Schwann cells | S16 Pmp22-F2sN Schwann cells, FLuc/NLuc coincidence luminescence, 24 h | Potency, µM (highest dose often 57.5 µM), for inactives: at the top dose activity change, negative = inhibition, actives largely listed as inhibitors | actives 2% (n = 43,000); active = clear falling dose curves in both reporters; inconclusive = both reporters move, but less clearly or upward; inactive = either reporter flat; the % is the NLuc reporter signal; note: potency is the fitted concentration of half-maximal effect; % is set by controls: 0 for no effect and ±100 for the full control effect
#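 Rat S16 Pmp22-F2sN cells, 500-1,000/well in phenol red-free DMEM + 10% FBS, compound-treated 24 h (37C, 5% CO2). Luminescence: FLuc read, Stop&Glo added, NLuc read.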
# OvCa metastasis = blocks SKOV3ip1 adhesion and invasion in omental model; SKOV3ip1-GFP adhesion/invasion on 3D omental model, fluorescence; Potency, µM (series often up to 45.8 µM), without a hit: at the top dose activity change, negative = inhibition, usual class: inhibitors; actives 0.1% (n = 46,000);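 note: potency is the fitted concentration of half-maximal effect; plate controls were DMSO wells for no effect and tomatine positive control wells for full effect; nearly all actives have a fitted effect of over 65% in size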
#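 Adhesion/invasion was scored as fixed GFP-labeled SKOV3ip1 cell counts (488/509 nm), normalized to DMSO and tomatine controls. Cancer cells in serum-free medium, with four compound doses (0.36-46 umol/L), sat 2 hr at RT then 16 hr at 37 C on a 48 hr fibroblast/mesothelial/ECM culture.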
# S16 viability = toxic to S16 Pmp22-F2sN Schwann cells. S16 Pmp22-F2sN Schwann cells (luciferase reporters placed in the Pmp22 gene) viability, CellTiter-Glo, 24 h. Potency, µM (top dose mostly 57.5 µM), for inactives: at the highest dose activity change, negative = cytotoxicity, hits mostly cytotoxic. actives 0.48% (n = 43,000). AID 1508642; note: potency is the fitted concentration of half-maximal effect; % is set by controls: 0 for no effect and ±100 for the full control effect; nearly all actives have a fitted effect of over 65% in size
#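 S16 Schwann cells carrying the Pmp22-F2sN reporter, seeded in 1536-well format, were exposed to library compounds for 24 h at 37C. Viability was read as CellTiter-Glo luminescence after 15 min at room temperature.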
# GALC G270D act = raises human GALC G270D mutant activity in cells; P54803; 145M-Twi-hGALC-G270D cells (Twitcher mouse brain line with human GALC G270D), HMU-beta-Gal fluorescence, 48 h; Potency, µM (doses to about 57.5 µM), most hits filed as activators; actives 0.1% (n = 45,000); AID 1159614; note: potency is the fitted concentration of half-maximal effect; 0% is about no effect; nearly all actives have a fitted effect of over 65% in size
#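 Fluorogenic HMU-b-Gal hydrolysis (0.1 mM final, pH 5.2 citrate-phosphate with 1 mg/mL sodium taurocholate; carbonate stop buffer) measures mutant GALC activity after compound treatment of live 145M-Twi Twitcher brain cells stably carrying human GALC-G270D, with wild-type GALC line alongside; activation sought.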
# Sfp qHTS opt = inhibitors of Bacillus subtilis Sfp PPTase, optimization followup | shares compounds with NTMT1 inh | purified Sfp PPTase enzyme activity, qHTS | Potency, µM (highest dose often 114 µM), for the others: top-dose activity change, negative = inhibition, actives largely listed as inhibitors | actives 78% (n = 230) | AID 540350
# Bsub HM489 growth = Sfp PPTase inhibitors: growth inhibition of B. subtilis HM489; shares compounds with NTMT1 inh; B. subtilis HM489 (acpS-) growth, BacTiter-Glo, 5 h; Potency, µM (highest dose often 114 µM), inactives show top-dose activity change, negative = inhibition, most hits filed as inhibitors; actives 50% (n = 220); AID 540353
# Sfp gel opt = inhibitors of Bacillus subtilis Sfp PPTase, gel-based followup. Potency, µM (series often up to 250 µM), without a hit: at the highest dose activity change, negative = inhibition, usual class: inhibitors. actives 54% (n = 220). shares compounds with NTMT1 inh. purified Sfp PPTase, gel-based product detection. AID 540355
# Sfp gel = inhibits B. subtilis Sfp PPTase in gel-based assay; actives 90% (n = 45); shares compounds with NTMT1 inh; AID 602362; purified Sfp PPTase, gel-based product detection; Potency, µM (highest dose often 250 µM), without a hit: at the top dose activity change, negative = inhibition, most hits filed as inhibitors
# Sfp SAR2 = Sfp phosphopantetheinyl transferase inhibition, SAR round 2 | shares compounds with NTMT1 inh | AID 602370 | actives 87% (n = 230) | purified Sfp enzyme, PPTase activity, qHTS | Potency, µM (top dose mostly 57.1 µM), for inactives: top-dose activity change, negative = inhibition, actives largely listed as inhibitors
# hGST ctr = inhibits hGST A1-1 in Sfp inhibitor counter-screen; 55 tested, under 10 active; Potency, µM (titrated, usually from 114 µM), for inactives: top-dose activity change, negative = inhibition, hits mostly inhibitors; hGST A1-1 enzyme activity counter-screen, qHTS; shares compounds with NTMT1 inh
# HSD17B4 inh = HSD17B4 (human) inhibition, HPGD counter-screen. shares compounds with NTMT1 inh. actives 10% (n = 230). purified HSD17B4, estradiol/NAD+, NADH fluorescence. Potency, µM (doses to about 57.1 µM), for the others: at the highest dose activity change, negative = inhibition, actives largely listed as inhibitors
# Target sequence (P51659 whole entry, looked up): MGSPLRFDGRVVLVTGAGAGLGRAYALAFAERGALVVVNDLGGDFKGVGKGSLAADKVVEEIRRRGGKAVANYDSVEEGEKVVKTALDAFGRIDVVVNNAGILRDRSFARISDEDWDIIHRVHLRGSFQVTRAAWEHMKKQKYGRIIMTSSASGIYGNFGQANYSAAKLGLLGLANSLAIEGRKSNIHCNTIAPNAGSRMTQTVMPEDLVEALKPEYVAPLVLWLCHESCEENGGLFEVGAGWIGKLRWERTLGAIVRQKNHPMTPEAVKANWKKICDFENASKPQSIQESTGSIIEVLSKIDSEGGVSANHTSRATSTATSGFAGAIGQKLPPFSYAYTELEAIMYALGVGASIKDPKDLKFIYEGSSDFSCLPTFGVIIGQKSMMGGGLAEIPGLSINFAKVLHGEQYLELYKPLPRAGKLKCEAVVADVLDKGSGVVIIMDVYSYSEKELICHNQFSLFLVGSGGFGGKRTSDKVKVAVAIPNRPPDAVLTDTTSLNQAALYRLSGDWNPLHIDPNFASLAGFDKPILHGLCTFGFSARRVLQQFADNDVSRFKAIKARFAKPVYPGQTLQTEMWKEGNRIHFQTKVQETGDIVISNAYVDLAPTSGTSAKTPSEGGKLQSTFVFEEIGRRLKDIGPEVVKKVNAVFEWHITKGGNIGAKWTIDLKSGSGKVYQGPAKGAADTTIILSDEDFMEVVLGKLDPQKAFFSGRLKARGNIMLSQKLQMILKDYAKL
# ALDH1A1 counter = inhibits human ALDH1A1, off-target for HPGD inhibitors; shares compounds with NTMT1 inh; recombinant ALDH1A1, NADH fluorescence, propionaldehyde/NAD+; Potency, µM (series often up to 57.1 µM), inactives show at the top dose activity change, negative = inhibition, actives largely listed as inhibitors; actives 93% (n = 230); AID 743195
# NNMT counter = blocks human NNMT methyltransferase; shares compounds with NTMT1 inh; NNMT MTase-Glo luminescence, SAH detection; Potency, µM (series often up to 57.1 µM), without a hit: at the highest dose activity, negative = inhibition, actives largely listed as inhibitors; actives 10% (n = 120); AID 1645878
# * = called active by the depositor; i = inactive; ? = inconclusive; / = not tested or not shown; ! = a repeat was not active; [ ] = another dose, or the depositor's remark. Unless noted, calls come from the whole dose curve; as a rule, active = well fitted curve in the direction sought with a large enough effect; inconclusive = small, poorly fitted or top-dose-only effect, or another doubt; inactive = no such curve, though single readings can be large; an effect the other way counts as inactive or inconclusive.
SMILES,mTORC1 inh,NTMT1 inh,PMP22 txn,OvCa metastasis,S16 viability,GALC G270D act,Sfp qHTS opt,Bsub HM489 growth,Sfp gel opt,Sfp SAR2,HSD17B4 inh,ALDH1A1 counter,others
O=C(Nc1cc2cc[nH]c2cn1)c1ccccc1,/,22µM*!,/,7%,/,/,/,/,/,/,/,/,NNMT counter=14µM*
C[C@@H](NCc1cc2ccccc2[nH]1)c1cccc2ccccc12,/,?,/,-24%,/,/,/,/,/,/,/,/,
N#Cc1c(O)c2c(-c3ccc(-c4ccccc4O)cc3)csc2[nH]c1=O,/,?,/,-12%,/,/,/,/,/,/,/,/,
Cc1ccccc1Nc1cc(C(=O)NC2CCCCC2)c2ccccc2n1,-14%,?,-41%,2%,16%,i,/,/,/,/,/,/,
O=C(O)c1ccc2c(c1)C(=O)N([C@H](Cc1ccc([N+](=O)[O-])cc1)C(=O)O)C2=O,/,2%,/,/,/,/,/,/,/,/,/,/,
CCOc1ccc(C(=O)Nc2c(C(=O)c3ccccc3)oc3ccccc23)cc1,4%,5%,-1%,i,7%,i,/,/,/,/,/,/,
Cc1cccc(NC(=S)N2CCN(c3cccc(C(F)(F)F)c3)CC2)c1,/,/,/,/,/,/,4%,15%,1%,-20%,?,1.5µM*,
Cc1cc(-c2nnc3n2CCCCC3)c(C)n1-c1ccc(Cl)c(Cl)c1,/,19%,/,/,/,/,/,/,/,/,11%,0.61µM*,
CC1(C)C2CCC(CO[C@@H]3O[C@H](CO[C@@H]4OC[C@](O)(CO)[C@H]4O)[C@@H](O)[C@H](O)[C@H]3O)C1C2 (stereo not given in full),/,-15%[29.8 µM],/,/,/,/,/,/,/,/,/,/,
O=C(O)CN1C(=O)N/C(=C\c2cccn2-c2ccc(P(=O)(O)O)cc2)C1=O,/,-3%,/,/,/,/,/,/,/,/,/,/,
CC(=O)NCCNc1cc(Cl)nn2c(-c3cccc(S(=O)(=O)N(C)C)c3)c(C)nc12,/,-16%,/,/,/,/,/,/,/,/,/,/,
Cc1cc(C)nc(NC(=S)N2CCN(c3nccs3)CC2)c1,/,?,/,/,/,/,?,-27%,20µM*!,4.1µM*!,-15%,11µM*,
CC/C=C\C[C@H]1C(=O)C=C[C@@H]1CCCCCCCC(=O)O,/,4%[57.5 µM],/,/,/,/,/,/,/,/,/,/,
CC(C)c1cc(CNc2nc(Nc3cc(C4CC4)[nH]n3)cc(N3CCN(C)CC3)n2)on1,/,?,/,/,/,/,/,/,/,/,/,/,NNMT counter=-16%
Cc1cc(C)nc(NC(=S)N2CCN(c3cccc(S(C)(=O)=O)c3)CC2)c1,/,?,/,/,/,/,4.7µM*,15%,16µM*,2.9µM*,-25%,15µM*,
COc1cccc(NC(=S)N2CCN(c3cc(Cl)cc(Cl)c3)CC2)n1,/,?,/,/,/,/,?,-2%,?,?,10%,8.6µM*,Sfp gel=1%;hGST ctr=1.9µM*
Cc1cc(C)nc(NC(=S)N2CCN(c3ccc(Cl)nn3)CC2)c1,/,?,/,/,/,/,12µM*,21%,?,3.6µM*,-18%,19µM*,
FC(F)(F)c1cccc(N2CCN(C(=S)Nc3nccc4ccccc34)CC2)c1,/,?,/,/,/,/,1.9µM*,2.6µM*,7.9µM*,1.4µM*,27µM*,17µM*,Sfp gel=1.3µM*;hGST ctr=-10%
Cc1cc(C)nc(NC(=S)N2CCN(c3ccc(C(=O)O)cc3)CC2)c1,/,?,/,/,/,/,9.4µM*,-1%,-56%,3.2µM*,?,22µM*,
CC1CCC/C=C/C(=O)c2c(O)cc(O)cc2CC(=O)O1 (stereo not given),/,-8%[57.5 µM],/,/,/,/,/,/,/,/,/,/,
CCC(C)CNCC(=O)N1CCc2sccc2C1c1cccc(C)n1 (stereo not given),/,-13%,/,/,/,/,/,/,/,/,/,/,
CCOc1ccc(Cc2nc(-c3c(C)nc4ccccn34)cs2)cc1,/,?,/,/,/,/,/,/,/,/,/,/,NNMT counter=?
CCCCCOc1ccc(-c2ccc(-c3ccc(C(=O)N[C@H]4C[C@@H](O)[C@@H](O)NC(=O)[C@@H]5[C@@H](O)[C@@H](C)CN5C(=O)[C@H]([C@@H](C)O)NC(=O)[C@H]([C@H](O)[C@@H](O)c5ccc(O)cc5)NC(=O)[C@@H]5C[C@@H](O)CN5C(=O)[C@H]([C@@H](C)O)NC4=O)cc3)cc2)cc1,/,5%[29.8 µM],/,/,/,/,/,/,/,/,/,/,NNMT counter=-4%[28.6 µM]
Cc1ccnc(NC(=S)N2CCN(c3cc(F)cc(Cl)c3)CC2)c1,/,/,/,/,/,/,1.2µM*,15µM*,10µM*,1.6µM*,-21%,7.6µM*,
CC(C)=CCc1cc2c(cc1O)OC[C@H]1c3ccc(O)cc3O[C@@H]21,/,-3%[29.8 µM],/,/,/,/,/,/,/,/,/,/,

# From PubChem BioAssay
